Compound activity (PubChem BioAssay)
Gli-Sufu block = blocks Gli-Sufu signaling in a luciferase reporter | hit rate 0.74% among 340,000 | AID 588413 | inhibition, % at 5 µM | Sufu-KO-LIGHT fibroblasts, Gli luciferase reporter luminescence;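 active = inhibition above about 55%, limit read from the data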;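 note: 0% = DMSO-treated cells and 100% = wells with medium but no cells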
Mdm2 MdmX PPI = disrupts the human Mdm2-MdmX interaction; SaOS-2 split-luciferase Mdm2/MdmX complementation, luminescence; inhibition, % at 8 µM; hit rate 3% among 330,000; AID 485346;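 active = inhibition of at least 50% at 8 µM in the primary screen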
aSyn UTR inh = 5' untranslated region of α-synuclein, MLPCN primary screen. hit rate 0.82% among 300,000. AID 1813. inhibition, % (tested at 7.5 µM). alpha-synuclein 5'UTR reporter, inhibitor activity; in the data active = inhibition above about 60%;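 note: H4 neuroglioblastoma cells stably carrying SNCA 5'UTR luciferase fusion; 0% = DMSO wells and 100% = positive control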
KLF5 inhibitor = suppresses KLF5 promoter-driven expression. DLD-1 KLF5 promoter-luciferase reporter, luminescence. hit rate 0.23% among 290,000. AID 1700. inhibition, % at 5 µM;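 active = inhibition above a per-plate limit of that plate's mean compound inhibition plus 3 SD, cut at about 60% in these data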;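 note: 0% = DMSO wells and 100% = LY294002 at 200 µM; higher means less KLF5 promoter-driven luciferase light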
697 NFkB inh = lowers PMA/ionomycin-induced NF-kB signal in 697 B cells; 697 B-cell NF-kB luciferase reporter, 16 h; AID 435022; hit rate 0.33% among 330,000; inhibition, % at 4 µM; in the data active = inhibition above about 35%
Jurkat NFkB inh = inhibitors of the PMA/ionomycin-induced NF-kB reporter in Jurkat cells; PMA/ionomycin-induced NF-kB luciferase reporter, luminescence; inhibition, % at 4 µM; hit rate 0.53% among 330,000; in the data active = inhibition above about 50%
Mdm2-MdmX conf = human Mdm2/MdmX binding inhibition, confirmed; shares compounds with Mdm2 MdmX PPI; luminescent assay; inhibition, % at 8 µM; hit rate 55% among 10,000; in the data active = inhibition above about 40%
Full FLuc ctr = full-length luciferase inhibition in Mdm2/MdmX counter-screen. shares compounds with Mdm2 MdmX PPI. hit rate 77% among 6,200. inhibition, % at 8 µM. SaOS-2 full-length luciferase counterscreen, luminescence. AID 504607;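 active = mean inhibition at 8 µM reaching about 37%, which flags the compound as non-specific, limit read from the data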;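 note: p53-null SaOS-2 cells with luciferase driven by a doxycycline-inducible promoter; compound on cells about two nights before reading with doxycycline added after day one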
Active calls of the source: *; . = not tested or not shown. Most compounds without a hit are left out; they make up all but 4.1% or so of the library.

SMILES	Gli-Sufu block	Mdm2 MdmX PPI	aSyn UTR inh	KLF5 inhibitor	697 NFkB inh	Jurkat NFkB inh	Mdm2-MdmX conf	Full FLuc ctr
CCc1nnc(NC(=O)CCC(=O)NCc2ccccc2Cl)s1	-3	6	14	-32	7	-3	.	.
Cc1cc(NC(=O)CSc2nc3ccccc3c(=O)n2C(C)c2ccccc2)no1 (stereo not given)	6	72*	46	-11	-69	-7	26	.
Cc1ccc(/C=C/C(O)=C2/C(=O)N(C)C3(C)CC2c2ccccc2O3)cc1 (stereo not given)	18	83*	-36	2	-10	10	42*	30
CCCCn1c(O)c(N=NC(=O)c2ccncc2)c2cc(Br)ccc21	-2	64*	3	6	-16	-9	40*	63*
O=C(NC(=S)N1CCCCCC1)c1ccc(Cl)cc1Cl	6	9	26	-14	5	7	.	.
Cc1cccc(N2CCN(C(=O)C3CCN(c4ncnc5c4nc4n5CCCCC4)CC3)CC2C)c1 (stereo not given)	-17	60*	32	-18	-39	11	50*	61*
CNC(=S)N/N=C/c1ccco1	-2	-19	8	-2	15	7	.	.
COC(=O)c1cc2ccsc2n1Cc1cccc(F)c1	-27	-5	15	-14	-22	-4	.	.
CCCOc1ccc(C(=O)N/N=C/c2c[nH]c3ccc(Br)cc23)cc1	25	46	6	-25	16	-46	.	.
COc1cc(CCC(=O)Nc2ncc(C)s2)cc(OC)c1OC	9	-11	13	-5	2	9	.	.
C#CC[N+](CC)(CC)CC#Cc1ccccc1	5	8	-7	7	5	14	.	.
COCCn1c(Cc2ccccc2)nnc1SCC(=O)Nc1oc(C)c2c(C)n[nH]c(=O)c12	2	7	7	.	13	17	.	.
COc1ccc(-c2cc(-c3ccc(F)cc3)nc(N3CCN(C)CC3)n2)cc1	14	79*	-25	-8	7	4	14	.
O=C(Nc1ccc(Cl)cc1)N1CCCC(Cn2cccc2)C1 (stereo not given)	-42	-7	-29	-27	-28	-22	.	.
C/C(=N\NC(=O)c1cc(C)oc1C)c1ccc(C)c([N+](=O)[O-])c1	-1	96*	.	.	13	2	-13	.
O=C(NCc1nc2ccccc2[nH]1)C1=C[C@H](C2CCCCC2)C[C@H](OCc2ccc(CO)cc2)O1	19	68*	32	6	3	7	44*	67*
O=C(COC(=O)CN1C(=O)C(=O)c2ccccc21)OCN1C(=O)c2ccccc2C1=O	4	8	1	-8	14	12	.	.
O=C(NCc1ccc(F)cc1)C1CCCN(C(=O)NCc2ccccc2)C1 (stereo not given)	11	12	10	-29	7	16	.	.
CCOC(=O)N1CCN(C(=O)CCN2C(=O)/C(=C\c3cccc(OC)c3)SC2=S)CC1	36	60*	-9	2	11	21	38	46*
Cc1ccc(S(=O)(=O)N2CCCCC2)cc1NC(=O)c1ccc(Cl)nc1	-7	17	.	.	5	-1	.	.
O=C(Nc1c2c(nn1-c1ccccc1)CS(=O)(=O)C2)c1cc2ccccc2o1	-16	11	7	-5	-9	-7	.	.
Nc1[nH]nc2nc(NCc3ccccc3)c3c(c12)CCN(Cc1ccccc1)C3	-31	53*	44	-30	-22	-2	20	.
CC(C)Cn1c(=O)c(C(=O)Nc2ccncc2)c(O)c2ccccc21	-11	69*	66*	.	0	17	51*	38*
COc1cc(/C=N/NC(=O)c2ccccc2O)ccc1OCC(=O)Nc1ccccc1	8	-29	-140	-105	13	-48	.	.
CC(=O)c1c(C)[nH]c(C(=O)Nc2cccc(S(=O)(=O)N3CCCC3)c2)c1C	6	70*	.	.	30	1	20	.
SMILES	Gli-Sufu block	Mdm2 MdmX PPI	aSyn UTR inh	KLF5 inhibitor	697 NFkB inh	Jurkat NFkB inh	Mdm2-MdmX conf	Full FLuc ctr
Cc1cccc(OCCCC(=O)Nc2nc3ccccc3[nH]2)c1	-10	76*	-31	-5	-13	-2	74*	65*
COc1ccc(CN2CCN(Cc3c[nH]c4ccccc34)CC2)cc1	5	-26	13	-28	-21	-30	.	.
CN(C)CCCN(C(=O)c1ccc(S(=O)(=O)N2CCc3ccccc32)cc1)c1nc2ccc(F)cc2s1	20	34	1	5	8	-2	.	.
Cc1cccc(OCC(=O)N/N=C\c2cc3c(cc2[N+](=O)[O-])OCO3)c1C	5	2	10	2	3	8	.	.
Cc1cccc(C(=O)NNC2=C(C(=O)C(F)(F)F)CCC2)c1O	2	62*	-1	-19	5	6	6	.
Cn1cc(C(=O)N/N=C/c2ccc([N+](=O)[O-])cc2)c2ccccc21	-7	-24	19	4	-26	-17	.	.
C[C@]12CCC3c4ccc(OCC(=O)O)cc4CCC3C1CCC2=O (stereo not given in full)	-1	1	-14	-25	-8	1	.	.
Cc1cc(C)n(-c2nc3nonc3nc2Nc2cccc(C)c2C)n1	10	51*	3	-23	1	12	20	.
COc1cccc(NC(=O)Cn2nnc(C(=O)Nc3cc(Cl)ccc3OC)c2N)c1	30	90*	30	-12	-1	12	49*	22
O=C(NC(=S)Nc1nc(-c2cccc([N+](=O)[O-])c2)cs1)c1cc(Cl)ccc1Cl	.	52*	22	-38	-3	-8	-5	.
Cc1cc(C)nc(Nc2ccccc2Br)n1	-10	-16	14	-26	14	-3	.	.
COc1cc(Cl)nn(-c2ccccc2)c1=O	3	-6	1	15	9	11	.	.
COc1ccccc1CN(Cc1nc2ccccc2c(=O)[nH]1)C(=O)Nc1ccc(C)cc1	-6	18	-43	-27	-23	-6	.	.
CCc1nc(N2CCN(C(C)=O)CC2)c2c3c(sc2n1)CC(C(C)(C)C)CC3 (stereo not given)	13	72*	11	-38	-49	7	25	63*
Cc1ccc(Cn2c(SCC(C)C)nc3c2c(=O)[nH]c(=O)n3C)cc1	1	60*	28	-28	-7	8	29	.
Cc1cc2oc(=O)c(CC(=O)O)c(C)c2c2occ(C(C)(C)C)c12	-36	-2	-28	-67	-18	-24	.	.
CC(C)C[C@H](NC(=O)c1nc[nH]c1C(=O)NC(c1ccccc1)c1ccccc1)C(=O)OC(C)(C)C	11	89*	29	12	-7	7	2	.
